Test systems include RPMI-8226 leukemia; OVCAR-4 ovarian; SK-OV-3 ovarian; IGROV1 ovarian; OVCAR-3 ovarian; HS 578T breast; NCI/ADR-RES ovarian; OVCAR-8 ovarian; OVCAR-5 ovarian.
What all share (experiment): NCI-60 one-dose screen, 48 h (100 = growth as untreated, 0 = no growth, -100 = all killed)
Holding throughout (details): 10 µM

This is part of a sample that, as a whole, favours compounds with a hit. Of some 83,000 tested, about 20% had one in any assay.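 Results are percent growth after 48 hours of single-concentration exposure. 100 means growth as in untreated cells, lower positive values show inhibition; negative values down to -100 show cell death.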 A number with no mark means an inactive call. Active and inactive are the calls of the source. The calls were made as follows: active = growth percent below 10; inactive = the rest.

This passage reports growth results from PubChem BioAssay (NCI).

For `Brc1ccc(/C=C/c2n(Cc3ccc4ccccc4c3)c3ccccc3[n+]2Cc2ccc3ccccc3c2)cc1`, the growth in the assay with RPMI-8226 leukemia was -56.8% (active); in the assay with OVCAR-4 ovarian, -85.9% (active); with SK-OV-3 ovarian, -3.34% (active); with IGROV1 ovarian, -68.4% (active); in the assay with OVCAR-3 ovarian, -89.5% (active); in the assay with HS 578T breast it was -43.6% (active). For the same compound, the growth with NCI/ADR-RES ovarian was 78.7%.

Consider `COc1ccc(/C(C)=N/N=C2C(=O)N(C)c3ccc(Br)cc32)cc1S(N)(=O)=O`, for which the growth was 27.4% in the assay with OVCAR-8 ovarian; 81.4% in the assay with OVCAR-5 ovarian; 48.4% in the assay with OVCAR-4 ovarian; 58.8% with SK-OV-3 ovarian; 71.5% in the assay with IGROV1 ovarian; 69.6% in the assay with OVCAR-3 ovarian. Besides, the growth with HS 578T breast is 39.7%; in the assay on NCI/ADR-RES ovarian, 68.2%.

On to `O=C1Nc2cc(Cl)ccc2/C1=C/c1cccc(OCc2ccccc2)c1`, for which the growth in the assay on OVCAR-8 ovarian is -65% (active); in the assay with OVCAR-5 ovarian, 11.9%; in the assay on OVCAR-4 ovarian, 36.7%; with SK-OV-3 ovarian it was 32%; in the assay with IGROV1 ovarian, 11.1%; in the assay on OVCAR-3 ovarian, -5.96% (active). In addition, the growth in the assay on HS 578T breast was -2.85% (active); with NCI/ADR-RES ovarian, -22.2% (active).

With `CN(CCF)c1ccc(/C=C/C(=O)c2ccc(N)cc2O)cc1`, the growth is 70.6% in the assay on OVCAR-8 ovarian; 90% with OVCAR-5 ovarian; 68.8% in the assay with OVCAR-4 ovarian; 105% with SK-OV-3 ovarian; 94.3% in the assay with IGROV1 ovarian; 80.8% in the assay on OVCAR-3 ovarian. In addition, the growth is 112% in the assay on HS 578T breast and 71.7% with NCI/ADR-RES ovarian.

For the compound `O=C(c1ccc(-n2c(=O)[nH]c3ccccc3c2=O)cc1)N1CCOCC1`, the growth in the assay with RPMI-8226 leukemia was 120%; with OVCAR-8 ovarian it was 108%; with OVCAR-4 ovarian, 114%; in the assay on SK-OV-3 ovarian it was 124%; in the assay on IGROV1 ovarian, 104%; with OVCAR-3 ovarian it was 108%. Besides, the growth with HS 578T breast was 101%; in the assay with NCI/ADR-RES ovarian, 106%.

For the compound `CCCS(=O)(=O)c1oc(-c2ccc(F)cc2)nc1S(=O)(=O)c1ccc(F)cc1`, the growth in the assay with RPMI-8226 leukemia was -46.6% (active); with OVCAR-8 ovarian, -69.3% (active); with OVCAR-4 ovarian it was -90.7% (active); in the assay with SK-OV-3 ovarian, 83.3%; in the assay with IGROV1 ovarian, 74.9%; in the assay with OVCAR-3 ovarian, -96% (active). Further, the growth is 56.8% with HS 578T breast and -52.2% (active) in the assay on NCI/ADR-RES ovarian.

Consider `CN1CCN(c2ccc(Nc3nc(NCCCNC(=O)c4ccc(Cl)cc4)c4sccc4n3)cc2)CC1`, for which the growth in the assay on RPMI-8226 leukemia was 48.5%; with OVCAR-5 ovarian it was 90.8%; with OVCAR-4 ovarian, 70.6%; in the assay on SK-OV-3 ovarian, 103%; in the assay on IGROV1 ovarian it was 88.3%; in the assay on OVCAR-3 ovarian it was 109%. In addition, the growth in the assay with HS 578T breast was 78.8%; in the assay with NCI/ADR-RES ovarian it was 91.6%.

Take `O=C1Nc2ccc(Cl)cc2/C1=C/c1cccc(OCc2ccccn2)c1`: the growth is -45.3% (active) in the assay on RPMI-8226 leukemia; -45.2% (active) in the assay with OVCAR-5 ovarian; 4.17% (active) in the assay with OVCAR-4 ovarian; 4.02% (active) with SK-OV-3 ovarian; 0.125% (active) in the assay with IGROV1 ovarian; -35.8% (active) in the assay on OVCAR-3 ovarian. Besides, the growth in the assay with HS 578T breast was -1.17% (active); in the assay with NCI/ADR-RES ovarian, -23.8% (active).

Turning to `CC1(C)CC[C@]2(C(=O)N3CCOCC3)CC[C@]3(C)C(=CC[C@@H]4[C@@]5(C)CC[C@H](NCO)C(C)(C)[C@@H]5CC[C@]43C)[C@H]2C1`, the growth with OVCAR-8 ovarian is -73.5% (active); with OVCAR-5 ovarian, -99.9% (active); in the assay with OVCAR-4 ovarian it was -89.5% (active); with SK-OV-3 ovarian, -86.4% (active); in the assay on IGROV1 ovarian, -85.6% (active); in the assay on OVCAR-3 ovarian, -82.7% (active). Besides, the growth is -68.2% (active) with HS 578T breast and -73.1% (active) in the assay with NCI/ADR-RES ovarian.

On to `CC1(C)CC[C@]23CC[C@]4(C)[C@H](CC[C@@H]5[C@@]6(C)CC[C@H](N)C(C)(C)[C@@H]6CC[C@]54C)[C@H]2[C@H]1OC3=O`, for which the growth in the assay on RPMI-8226 leukemia is -31.4% (active); with OVCAR-8 ovarian, -50.7% (active); with OVCAR-4 ovarian, -90.3% (active); in the assay on SK-OV-3 ovarian, -32.1% (active); with IGROV1 ovarian it was -94.2% (active); in the assay on OVCAR-3 ovarian, -81% (active). The growth in the assay on HS 578T breast was -62.2% (active); with NCI/ADR-RES ovarian, -69.4% (active).

Take `CNC(=O)c1cccc(N2CCc3c2ccc(NC(=O)Nc2ccc(N4CCN(C)CC4)c(C(F)(F)F)c2)c3F)c1`: the growth with OVCAR-8 ovarian is -83.4% (active); with OVCAR-5 ovarian, -85.1% (active); in the assay with OVCAR-4 ovarian, -86.1% (active); in the assay with SK-OV-3 ovarian, 45.3%; with IGROV1 ovarian it was -91.7% (active); in the assay on OVCAR-3 ovarian, -80% (active). Besides, the growth with HS 578T breast was -1.44% (active); in the assay with NCI/ADR-RES ovarian it was -79.2% (active).

Regarding `C=C1CC[C@H](C(=C)C)[C@H]2C=C(C)C(=O)C3=C(C(=O)[C@@](C)(O)C3)[C@H]12`, the growth in the assay on OVCAR-8 ovarian is -96.5% (active); in the assay with OVCAR-5 ovarian it was -87.2% (active); in the assay with OVCAR-4 ovarian, -81.8% (active); in the assay with SK-OV-3 ovarian it was -89.1% (active); with IGROV1 ovarian, -61.4% (active); in the assay on OVCAR-3 ovarian, -41.7% (active). Also, in the assay with NCI/ADR-RES ovarian, the growth was -31.1% (active).

Consider `COc1cccc(C(N)=Nc2ccc(OCCCCCCn3cncn3)cc2)c1`, for which the growth in the assay on RPMI-8226 leukemia was 16%; with OVCAR-5 ovarian, 28.2%; with OVCAR-4 ovarian, 60.7%; in the assay with IGROV1 ovarian it was 31.4%; in the assay with OVCAR-3 ovarian, 16.2%; in the assay on HS 578T breast, 26.4%. Moreover, in the assay on NCI/ADR-RES ovarian, the growth is 13.5%.

For `COc1ccc(N2N=C(c3ccc4c(c3)OCCO4)CC2c2cccc(NC(=O)CCCNS(=O)(=O)c3ccc(F)cc3)c2)cc1` (configuration not stated), the growth in the assay with OVCAR-8 ovarian is 87.7%; with OVCAR-5 ovarian, 89%; in the assay on OVCAR-4 ovarian, 60%; in the assay on SK-OV-3 ovarian it was 101%; in the assay on IGROV1 ovarian, 81.5%; in the assay with OVCAR-3 ovarian, 81.3%. In the assay on HS 578T breast, the growth was 78.7%.

As for `CN1CCN(c2ccc(Nc3nc(N4CCN(S(=O)(=O)c5ccc(Cl)cc5)CC4)c4sccc4n3)cc2)CC1`, the growth was -82.9% (active) in the assay with OVCAR-8 ovarian; -80.9% (active) in the assay on OVCAR-5 ovarian; -82.6% (active) with OVCAR-4 ovarian; 116% with SK-OV-3 ovarian; 84.3% in the assay with IGROV1 ovarian; -34.9% (active) in the assay with OVCAR-3 ovarian. Further, the growth in the assay with HS 578T breast is 83.9%; in the assay on NCI/ADR-RES ovarian, 16.1%.

On to `COc1ccccc1[C@H]1C(C(=O)c2ccc(Cl)cc2)C2(N[C@@H]1c1ccccc1)C(=O)Nc1ccccc12` (some centres not stated), for which the growth in the assay with RPMI-8226 leukemia is 5.12% (active); in the assay with OVCAR-5 ovarian, -24.8% (active); in the assay with OVCAR-4 ovarian, 24.8%; in the assay with SK-OV-3 ovarian, 16.9%; in the assay with IGROV1 ovarian it was -3.06% (active); in the assay on OVCAR-3 ovarian it was -42.7% (active). Moreover, the growth is -12.9% (active) in the assay on HS 578T breast and -69.7% (active) in the assay on NCI/ADR-RES ovarian.

`COc1ccc2nc(Nc3cccc(NC(=O)c4ccc(CN5CCN(C)CC5)c(C(F)(F)F)c4)c3)ccc2c1`: the growth is -33% (active) in the assay on RPMI-8226 leukemia; -38.1% (active) in the assay on OVCAR-8 ovarian; -27.1% (active) in the assay on OVCAR-4 ovarian; -48.8% (active) in the assay on SK-OV-3 ovarian; -69.8% (active) in the assay on IGROV1 ovarian; -36% (active) in the assay with OVCAR-3 ovarian. Besides, the growth is -23.1% (active) in the assay on HS 578T breast and -37.9% (active) with NCI/ADR-RES ovarian.
